Source: PubChem BioAssay
FLuc modulator: inhibits or activates purified firefly luciferase, miR-21 counter-screen; P08659; purified FLuc, Km substrates, luminescence inhibition; Potency, µM (doses to about 57.5 µM), for the others: at the top dose activity change, negative = inhibition, most hits filed as inhibitors; actives 6.9% (n = 360,000);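 note: plate controls were vehicle for no effect and reference inhibitor for full effect; nearly all actives have a fitted effect of over 55% in size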
Target sequence (P08659 whole entry, looked up): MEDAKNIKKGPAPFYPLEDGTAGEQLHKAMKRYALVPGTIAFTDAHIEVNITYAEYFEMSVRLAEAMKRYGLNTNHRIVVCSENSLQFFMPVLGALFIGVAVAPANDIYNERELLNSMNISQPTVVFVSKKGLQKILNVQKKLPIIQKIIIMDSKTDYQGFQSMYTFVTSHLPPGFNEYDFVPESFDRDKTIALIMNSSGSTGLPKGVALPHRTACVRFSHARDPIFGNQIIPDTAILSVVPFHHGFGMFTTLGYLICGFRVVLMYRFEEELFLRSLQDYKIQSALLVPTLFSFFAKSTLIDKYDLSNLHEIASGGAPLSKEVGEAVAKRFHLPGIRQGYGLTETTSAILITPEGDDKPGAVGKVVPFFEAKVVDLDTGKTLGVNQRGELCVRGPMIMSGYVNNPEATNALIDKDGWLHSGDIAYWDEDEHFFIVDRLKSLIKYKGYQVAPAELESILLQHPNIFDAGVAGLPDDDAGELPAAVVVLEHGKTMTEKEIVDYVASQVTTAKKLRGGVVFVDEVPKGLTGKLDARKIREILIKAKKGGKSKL
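Purified P. pyralis luciferase (10nM final) with 10uM D-luciferin and 10uM ATP (Km levels) in 50mM Tris acetate pH 7.5, 10mM Mg acetate, 0.01% Tween-20, 0.05% BSA; qHTS 6-point titration, ~60 µM downward; luminescence read.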
Rab9 promoter act: Rab9 promoter activation. Huh7 Rab9 promoter-luciferase reporter, luminescence, 24 h. Potency, µM (titrated, usually from 9.22 µM), without a hit: at the top dose activation, negative = inhibition, actives largely listed as activators. actives 2.8% (n = 320,000); note: % of control where 0% means no effect; nearly all actives have a fitted effect of over 60% in size
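Measured in stably transfected Huh7 cells bearing a Rab9 promoter–luciferase construct: 24 h compound treatment at 37 °C, followed by luminescence detection.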
ELG1 repair inh: ELG1-dependent DNA repair inhibition | actives 2.3% (n = 330,000) | HEK293T ELG1-luciferase reporter, luminescence, 16 h; DNA damage induced by 5-fluorouridine | AID 504467 | Potency, µM (top dose mostly 46.1 µM), without a hit: at the top dose activity change, negative = inhibition, actives largely listed as inhibitors; note: % is set by controls: 0 for no effect and ±100 for the full control effect; nearly all actives have a fitted effect of over 55% in size
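Cells (2,000 per well) received 5-fluorouridine plus test compound or DMSO and were incubated 16 hr at 37 °C, 5% CO2. Luciferase activity was read by luminescence 30 min after ONE-Glo addition; signal suppression marked inhibition of damage-induced ELG1 function.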
ELG1 genotox: genotoxicity induction in ELG1-luciferase HEK293T cells; HEK293T ELG1-luciferase reporter, luminescence, 16 h; Potency, µM (highest dose often 46 µM), for the others: top-dose activity change, positive = activation, hits mostly activators; actives 1.3% (n = 330,000); note: % of control where 0% means no effect; nearly all actives have a fitted effect of over 60% in size
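After overnight (16 hr) compound treatment at 37 °C, ELG1-luciferase HEK293T cells were lysed with ONE-Glo; luminescence quantified 30 min later at room temperature.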
NPC1 prom act: activates the NPC1 promoter; Huh7 NPC1 promoter luciferase reporter, 24 h; Potency, µM (titrated, usually from 9.22 µM), for inactives: at the top dose activation, actives largely listed as activators; actives 2.4% (n = 320,000); AID 485313; note: % of control where 0% means no effect; nearly all actives have a fitted effect of over 60% in size
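Huh7 cells stably carrying NPC1 promoter–luciferase, plated in Opti-MEM with 10% FBS for 2 h, were exposed to compound in DMSO for 24 h at 37 °C; luciferase reagent was added for 10 min and luminescence read.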
SMN2 splice up: enhancers of SMN2 splice variant expression | HEK293 SMN2-luciferase splicing reporter, luminescence, 30-36 h | Potency, µM (series often up to 46.1 µM), inactives show at the top dose activity change, positive = activation, actives largely listed as activators | actives 2.8% (n = 210,000); note: % of control where 0% means no effect; nearly all actives have a fitted effect of over 55% in size
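HEK293 cells carry an SMN2 […]–luciferase reporter in which exon 7 inclusion puts luciferase in frame. Cells were plated 10-12 h before compound addition, then incubated 30-36 h at 37C. ONE-Glo luminescence was read; sodium butyrate at 4.5 mM final served as control.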
The depositor's hits bear a star. An excerpt weighted towards active compounds, which were near 9.2% of everything screened. Calls come from the whole dose curve; as a rule, active = well fitted curve in the direction sought with a large enough effect; inconclusive = small, poorly fitted or top-dose-only effect, or another doubt; inactive = no such curve, though single readings can be large; an effect the other way counts as inactive or inconclusive. Potency is the fitted concentration of half-maximal effect.

For Cn1c2ccccc2c2cc(/C=N/NC(=O)c3ccccc3F)ccc21 the results were FLuc modulator 7.57µM*, Rab9 promoter act 12.8%, ELG1 repair inh 23.1µM*, ELG1 genotox -10.8% and NPC1 prom act -10.2%.
For COC(=O)N/N=C/c1ccc(OC(=O)/C=C/c2ccco2)cc1 the results were FLuc modulator -10.6%, Rab9 promoter act 10.9%, ELG1 repair inh 4.9%, ELG1 genotox -1.6% and NPC1 prom act -0.6%.
For COc1ccccc1N1CCN(c2nc3ccccc3n3cnnc23)CC1 the results were FLuc modulator -18.5% and SMN2 splice up -4.4%.
CC(=O)Cc1nsc(Nc2ccc3c(c2)OCCO3)n1 was read as FLuc modulator 23.9µM*, Rab9 promoter act 3.98µM*, ELG1 repair inh inconclusive, ELG1 genotox inconclusive, NPC1 prom act 3.55µM* and SMN2 splice up 12.6µM*.
`COCCn1c(CN2CCc3ccccc3C2)nc2c1c(=O)n(C)c(=O)n2C` gave FLuc modulator 0.3%, Rab9 promoter act -13.9%, ELG1 repair inh 6.51µM*, ELG1 genotox -8.5%, NPC1 prom act -15.3% and SMN2 splice up -27.7%.
`C=CCSc1nnc(NC(=O)C2=COCCO2)s1` gave FLuc modulator 16.9µM*, Rab9 promoter act 2.24µM*, ELG1 repair inh inconclusive, ELG1 genotox inconclusive and NPC1 prom act 3.98µM*.
Screening COc1ccc(NC(=O)c2cc(-c3ccccc3Cl)on2)cc1OC returned FLuc modulator 7.57µM*, Rab9 promoter act 13.9%, ELG1 repair inh inconclusive, ELG1 genotox 7.4% and NPC1 prom act 14.1%.
`O=C(COc1ccc(C(=O)c2ccc(F)cc2)cc1)Nc1cccc(S(=O)(=O)N2CCOCC2)c1` gave ELG1 repair inh 23.1µM* and ELG1 genotox -7.7%.
For COc1c(F)c(F)c(C(=O)Nc2ccc(N3CCN(C(C)=O)CC3)c(Cl)c2)c(F)c1F the results were FLuc modulator -10.7%, Rab9 promoter act -5.5%, ELG1 repair inh 23.1µM*, ELG1 genotox -14.1%, NPC1 prom act 1.4% and SMN2 splice up -6.1%.
Fc1ccc(/C=N/Nc2cc(N3CCOCC3)ncn2)cc1 was read as FLuc modulator inconclusive, Rab9 promoter act inconclusive, ELG1 repair inh inconclusive, ELG1 genotox 16.6% and NPC1 prom act inconclusive.
For CCCCC1CCC(C(=O)N2CC(=O)Nc3ccc(C)cc3C2c2ccc(F)cc2)CC1 (stereo not drawn) the results were FLuc modulator -6.5% and SMN2 splice up 3.5%.
CC(C)C(=O)Nc1ccc(N2CCOCC2)c(S(=O)(=O)Nc2ccccc2Cl)c1 was read as ELG1 repair inh inconclusive and ELG1 genotox -5.7%.
For O=C(Nc1ccncc1)C1CCN(S(=O)(=O)c2ccc(Cl)c(C(F)(F)F)c2)CC1 the results were FLuc modulator 5.7%, Rab9 promoter act -1.2%, ELG1 repair inh -5.4%, ELG1 genotox 0.8% and NPC1 prom act -7.5%.
`CCNc1nc2c(c(=O)n(Cc3ccccc3)c(=O)n2C)n1Cc1ccccc1` gave FLuc modulator 3.4%, Rab9 promoter act -0.8%, ELG1 repair inh 13µM*, ELG1 genotox 0.8%, NPC1 prom act 0.3% and SMN2 splice up -1.7%.
For Cc1c(C(=O)NCc2ccc(Cl)cc2)oc2ccc3c(c12)C(=O)CC(C)(C)O3 the results were FLuc modulator inconclusive and SMN2 splice up 25.7%.
Screening C/C(=N\Nc1ccc(F)cc1F)c1ccc(F)cc1 returned FLuc modulator inconclusive, Rab9 promoter act 2.0%, ELG1 repair inh 3.8%, ELG1 genotox 6.2%, NPC1 prom act -3.2% and SMN2 splice up 2.6%.
`Nc1nc2c(c(=O)[nH]1)C(c1ccccc1)C1=C(N2)c2ccccc2C1=O` (stereo not drawn) gave FLuc modulator -3.0%, Rab9 promoter act 0.7%, ELG1 repair inh inconclusive, ELG1 genotox 3.0% and NPC1 prom act 4.3%.
For CC(C)(C)NC(=O)c1cccc(NC(=O)c2ccc3c(c2)C(=O)N(C(C)(C)C)C3=O)c1 the results were FLuc modulator 10.7µM*, Rab9 promoter act -3.5%, ELG1 repair inh inconclusive, ELG1 genotox 0.2% and NPC1 prom act 0.1%.
Screening COc1ccc(-c2cc(C(=O)N(C)Cc3cccc(OC)c3OC)c3ccccc3n2)cc1OC returned FLuc modulator -22.6%, Rab9 promoter act -1.7%, ELG1 repair inh 13µM*, ELG1 genotox -18.3% and NPC1 prom act -3.2%.
`CC(=O)Oc1ccccc1/C=C/c1nc2ccccc2c(=O)o1` gave FLuc modulator 15.1µM*, Rab9 promoter act inconclusive, ELG1 repair inh -15.1%, ELG1 genotox 1.3% and NPC1 prom act inconclusive.
COc1ccc(C(=O)NCC(=O)OCC(=O)N2CC(C)OC(C)C2)cc1OC (stereo not drawn) was read as ELG1 repair inh 4.0% and ELG1 genotox 3.1%.
CN(N=Nc1cccc([N+](=O)[O-])c1)c1ccccc1 was read as FLuc modulator 9.53µM*, Rab9 promoter act inconclusive, ELG1 repair inh inconclusive, ELG1 genotox inconclusive and NPC1 prom act inconclusive.
Cc1ccc2nc(-c3ccccn3)c(NC3CCCC3)n2c1 was read as FLuc modulator -0.5%, Rab9 promoter act -5.0%, ELG1 repair inh inconclusive, ELG1 genotox 5.8% and NPC1 prom act -4.4%.
Screening COc1ccccc1C(=O)O/N=C(\N)c1ccc(Cl)cc1 returned FLuc modulator 21.3µM*, Rab9 promoter act 28.1%, ELG1 repair inh inconclusive, ELG1 genotox inconclusive, NPC1 prom act inconclusive and SMN2 splice up inconclusive.
`COc1ccc(CNC(=O)C2CCN(c3nc4ccc(C)cc4[nH]3)CC2)cc1` gave FLuc modulator -15.1%.
O=C(CCCC(=O)OCC(=O)c1ccc(Cl)cc1Cl)Nc1cc(C(F)(F)F)ccc1Cl was read as FLuc modulator 3.79µM*, Rab9 promoter act -2.8%, ELG1 repair inh 23.6%, ELG1 genotox 0.1%, NPC1 prom act 0.9% and SMN2 splice up -1.9%.
For CCN(CC(=O)NCc1ccc(Cl)cc1)C(=O)c1cc(S(=O)(=O)N2CCOCC2)ccc1C the results were ELG1 repair inh -16.5% and ELG1 genotox -1.9%.
